Test results from PubChem BioAssay (Tox21).
Results filed as inconclusive are left out. Active and inactive are the calls of the source. Unless noted, the call rests on the fitted dose curve; in most records, active means well fitted curve in the direction sought with a large enough effect in the repeat runs; inconclusive means weak or mixed curves; inactive means no such curve, though single readings can be large; an effect the other way counts as inactive or inconclusive.

Columns and labels:
[1] = qHTS assay to identify small molecule agonists of the peroxisome proliferator-activated receptor delta (PPARd) signaling pathway - cell viability counter screen (AID 743211); further: nearly all actives have a fitted effect of over 55% in size
How it was run: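 Tox21 library compounds, delivered in DMSO, were incubated 17 h with PPARd-bla HEK293H cells; cytotoxicity was taken from CellTiter-Glo luminescence read 30 min after reagent addition.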

[2] = biological target: Peroxisome proliferator-activated receptor delta (Homo sapiens) (UniProt Q03181); test: qHTS assay to identify small molecule agonists of the peroxisome proliferator-activated receptor delta (PPARd) signaling pathway (AID 743212; calls by dose curve)
How it was run: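 HEK293H PPARd-bla cells; 5 h preincubation 37 C/5% CO2; compound (DMSO) 37 C; LiveBLAzer B/G FRET substrate 2 h RT; fluorescence intensity.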

[3] = qHTS assay to identify small molecule antagonists of the peroxisome proliferator-activated receptor delta (PPARd) signaling pathway - cell viability counter screen (AID 743213); further: nearly all actives have a fitted effect of over 50% in size
How it was run: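 In this counter screen, HEK293H cells carrying a UAS-beta-lactamase reporter are co-treated with test compounds and 300 nM L165041 (final) for 17 h at 37 C; cell viability is quantified by CellTiter-Glo luminescence.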

[4] = biological target: Peroxisome proliferator-activated receptor delta (Homo sapiens) (UniProt Q03181); test: qHTS assay to identify small molecule antagonists of the peroxisome proliferator-activated receptor delta (PPARd) signaling pathway (AID 743215; active means well fitted inhibition curve with a large enough effect in the signal ratio in the repeat runs, not every such curve was filed as active; the % refers to the signal ratio;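 further: cells stimulated with agonist L165041 at 300 nM final during compound exposure; series mostly up to about 62 µM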)
How it was run: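 PPARd-bla HEK293H cells (UAS-bla reporter) preincubated 5 h, then given compound plus 300 nM final L165041 agonist for 17 h at 37 C. Beta-lactamase activity read by LiveBLAzer B/G FRET substrate fluorescence after 2 h at room temperature.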

[5] = qHTS assay to identify small molecule agonists of the farnesoid-X-receptor (FXR) signaling pathway - cell viability counter screen (AID 743218); further: nearly all actives have a fitted effect of over 45% in size; further: potency means the concentration at half of the fitted maximal effect
How it was run: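 FXR-UAS-bla HEK 293T cells exposed to compounds for 16 h at 37C. Cytotoxicity read in the same wells by CellTiter-Glo luminescence after 30 min at room temperature, following the beta-lactamase FRET read.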

[6] = biological target: Vitamin D3 receptor (Homo sapiens) (UniProt P11473); test: qHTS assay to identify small molecule agonists of the vitamin D receptor (VDR) signaling pathway (AID 743222; calls by dose curve)
How it was run: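 VDR-bla cells plated 4 h at 37 C, then exposed to compounds for 16 h at 37 C. Beta-lactamase reporter activity measured by fluorescence after 2 h room-temperature loading with LiveBLAzer B/G FRET substrate.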

[7] = biological target: Vitamin D3 receptor (Homo sapiens) (UniProt P11473); test: qHTS assay to identify small molecule antagonists of the vitamin D receptor (VDR) signaling pathway (AID 743223; active means well fitted inhibition curve with a large enough effect in the signal ratio in the repeat runs, not every such curve was filed as active; the % refers to the signal ratio)
How it was run: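 Quantitative HTS in VDR-bla reporter cells stimulated with 1alpha,25-dihydroxyvitamin D3, 3 nM final. Compound exposure 16 h, 37C, 5% CO2. Read-out: beta-lactamase FRET substrate fluorescence, 2 h RT.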

[8] = qHTS assay to identify small molecule agonists of the vitamin D receptor (VDR) signaling pathway - cell viability counter screen (AID 743224); further: series mostly up to about 63 µM; nearly all actives have a fitted effect of over 50% in size
How it was run: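 VDR-bla cells, 4 h after plating, exposed to compounds for 16 h at 37C; viability then read in the same wells as CellTiter-Glo luminescence after 30 min at room temperature, following the bla FRET read.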

[9] = qHTS assay to identify small molecule antagonists of the vitamin D receptor (VDR) signaling pathway - cell viability counter screen (AID 743225); further: nearly all actives have a fitted effect of over 50% in size
How it was run: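 Same-well multiplex: following 16 h treatment of HEK 293T cells carrying a UAS-driven beta-lactamase reporter with compound and agonist (3 nM final), and a 2 h FRET substrate step, CellTiter-Glo was added and luminescence read after 30 min.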

[10] = qHTS assay to identify small molecule agonists of the NFkB signaling pathway (AID 1159509; active means well fitted curve in the direction sought with a large enough effect in the signal ratio in the repeat runs, not every such curve was filed as active; the % refers to the signal ratio; further: series mostly up to about 61 µM)
How it was run: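 NFkB-bla ME-180 cells carry a beta-lactamase reporter under an NF-kB response element. They were plated overnight, then exposed to compounds for 5 h at 37 C. Read-out is LiveBLAzer FRET after 1.5 hr at room temperature (405 nm excitation; 460/530 nm emission).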

[11] = qHTS assay to identify small molecule agonists of the NFkB signaling pathway - cell viability counter screen (AID 1159515; calls by dose curve; further: series mostly up to about 61 µM; nearly all actives have a fitted effect of over 55% in size)
How it was run: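 NFkB-bla ME-180 cells, 2,000/well, plated overnight at 37 C; compound added for 5 hr at 37 C. Viability read in the same wells as the bla reporter, by CellTiter-Glo luminescence after 30 min at room temperature.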

[12] = qHTS assay to identify small molecule agonists of the endoplasmic reticulum stress response signaling pathway (AID 1159516; active means well fitted activation curve with a large enough effect in the signal ratio in the repeat runs, not every such curve was filed as active; the % refers to the signal ratio)
How it was run: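 CellSensor ESRE-bla HeLa cells, 1,500 per well, plated overnight, then exposed to compounds for 5 hr at 37 C. Beta-lactamase reporter read with LiveBLAzer B/G FRET substrate after 2 hr at room temperature, 405 nm excitation, 460 and 530 nm emission.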

[13] = qHTS assay to identify small molecule agonists of the endoplasmic reticulum stress response signaling pathway - cell viability counter screen (AID 1159517; calls by dose curve;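 further: HeLa cells carrying an ER stress response element beta-lactamase reporter; series mostly up to about 61 µM; nearly all actives have a fitted effect of over 50% in size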)
How it was run: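 HeLa cells carrying an ESRE-driven beta-lactamase reporter receive compound for 5 hr at 37 C. Cell viability is then gauged with CellTiter-Glo by luminescence, 30 min at room temperature.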

[14] = qHTS assay to identify small molecule antagonists of the retinoid-related orphan receptor gamma (ROR-gamma) signaling pathway - cell viability counter screen (AID 1159520); further: nearly all actives have a fitted effect of over 50% in size
How it was run: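 Cytotoxicity was read from cellular ATP (CellTiter-Glo luminescence) after 16 hr at 37 C with 1 uM doxycycline induction. The inducer was added 2 hr after compound transfer to Tet-on ROR gamma CHO cells.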

[15] = biological target: Nuclear receptor ROR-gamma (Homo sapiens) (UniProt P51449); test: qHTS assay to identify small molecule antagonists of the retinoid-related orphan receptor gamma (ROR-gamma) signaling pathway (AID 1159521)
How it was run: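 Inducible-expression reporter assay: doxycycline (1 uM final) switched on RORγ in CHO cells bearing a ROR response element-luciferase construct, with test compounds present from 2 h beforehand. Decreased luminescence after 16 h defined antagonist activity.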

[16] = qHTS assay to identify small molecule agonists of the AP-1 signaling pathway - cell viability counter screen (AID 1159525; calls by dose curve; further: nearly all actives have a fitted effect of over 55% in size)
How it was run: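 Luminescent ATP readout (Cell Titer Glo, 30 min RT), normalised to DMSO and tetra n-octyl ammonium bromide controls. Cells were ME-180 AP-1-bla in 0.5% dialyzed FBS Opti-MEM, with a 5 h, 37 °C compound exposure.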

[17] = qHTS assay to identify small molecule agonists of the AP-1 signaling pathway (AID 1159526; calls by dose curve)
[18] = qHTS assay to identify small molecule antagonists of the farnesoid-X-receptor (FXR) signaling pathway - cell viability counter screen (AID 743221; active means well fitted cell-killing curve with a large enough effect in the repeat runs, not every such curve was filed as active; further: nearly all actives have a fitted effect of over 50% in size)
How it was run: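 Cytotoxicity is taken from ATP luminescence (CellTiter-Glo, 30 min, room temperature) in FXR-bla HEK 293T cells previously incubated 16 h at 37 C with compound and chenodeoxycholic acid at 50 uM final.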

[19] = biological target: Bile acid receptor (Homo sapiens) (UniProt Q96RI1); test: qHTS assay to identify small molecule antagonists of the farnesoid-X-receptor (FXR) signaling pathway (AID 743217; active means well fitted inhibition curve with a large enough effect in the signal ratio in the repeat runs, not every such curve was filed as active; the % refers to the signal ratio)
How it was run: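 FXR-UAS-bla HEK 293T cells (beta-lactamase reporter) given compound plus chenodeoxycholic acid (50 uM final), 16 h at 37C. LiveBLAzer B/G FRET substrate added for 2 h at room temperature; fluorescence read.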

[20] = biological target: Bile acid receptor (Homo sapiens) (UniProt Q96RI1); test: qHTS assay to identify small molecule agonists of the farnesoid-X-receptor (FXR) signaling pathway (AID 743220; active means well fitted activation curve with a large enough effect in the signal ratio in the repeat runs, not every such curve was filed as active; the % refers to the signal ratio)
How it was run: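 Beta-lactamase reporter under UAS control in GeneBLAzer FXR HEK 293T cells (5000/well) measured with LiveBLAzer FRET substrate after 2 h at room temperature. Compound exposure lasted 16 h at 37C.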

Measured: Potency

Chain of Peroxisome proliferator-activated receptor delta (Homo sapiens) (Q03181 whole entry, looked up): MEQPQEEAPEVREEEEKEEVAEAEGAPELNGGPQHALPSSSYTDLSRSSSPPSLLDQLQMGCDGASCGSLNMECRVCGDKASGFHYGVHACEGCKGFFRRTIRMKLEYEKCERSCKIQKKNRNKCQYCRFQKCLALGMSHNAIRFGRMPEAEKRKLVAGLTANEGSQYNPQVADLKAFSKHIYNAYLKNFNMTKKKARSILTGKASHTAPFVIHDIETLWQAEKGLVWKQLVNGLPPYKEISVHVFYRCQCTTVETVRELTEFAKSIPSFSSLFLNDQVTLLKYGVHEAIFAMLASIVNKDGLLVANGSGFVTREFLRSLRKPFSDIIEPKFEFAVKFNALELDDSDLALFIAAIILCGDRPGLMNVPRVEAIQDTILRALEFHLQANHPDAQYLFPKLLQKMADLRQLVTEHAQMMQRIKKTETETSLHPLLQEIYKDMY
Chain of Vitamin D3 receptor (Homo sapiens) (P11473 whole entry, looked up): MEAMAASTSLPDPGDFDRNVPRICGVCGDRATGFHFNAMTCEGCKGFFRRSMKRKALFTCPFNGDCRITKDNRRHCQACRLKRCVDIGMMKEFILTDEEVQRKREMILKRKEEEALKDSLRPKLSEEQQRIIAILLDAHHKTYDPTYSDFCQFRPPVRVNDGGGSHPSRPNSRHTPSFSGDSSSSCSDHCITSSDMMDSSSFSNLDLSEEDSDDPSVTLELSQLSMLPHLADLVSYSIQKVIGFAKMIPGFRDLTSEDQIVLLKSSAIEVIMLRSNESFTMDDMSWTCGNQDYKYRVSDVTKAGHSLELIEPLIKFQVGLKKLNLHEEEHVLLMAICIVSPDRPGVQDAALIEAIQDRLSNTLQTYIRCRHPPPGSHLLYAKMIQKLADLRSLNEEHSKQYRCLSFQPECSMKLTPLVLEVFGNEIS
Chain of Bile acid receptor (Homo sapiens) (Q96RI1 whole entry, looked up): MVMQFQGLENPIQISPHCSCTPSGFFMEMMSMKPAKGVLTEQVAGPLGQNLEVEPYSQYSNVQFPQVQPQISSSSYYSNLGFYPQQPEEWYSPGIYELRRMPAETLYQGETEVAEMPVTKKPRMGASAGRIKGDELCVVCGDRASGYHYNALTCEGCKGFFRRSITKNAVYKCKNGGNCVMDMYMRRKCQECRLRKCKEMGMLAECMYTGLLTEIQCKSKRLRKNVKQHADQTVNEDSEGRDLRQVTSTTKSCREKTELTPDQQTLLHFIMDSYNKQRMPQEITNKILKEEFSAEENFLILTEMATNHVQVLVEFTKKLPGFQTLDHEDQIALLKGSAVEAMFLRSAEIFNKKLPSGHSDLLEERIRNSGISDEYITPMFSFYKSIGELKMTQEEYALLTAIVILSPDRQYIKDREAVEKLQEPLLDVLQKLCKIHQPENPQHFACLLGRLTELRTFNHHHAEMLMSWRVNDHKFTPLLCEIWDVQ

C1CCN(CN2CCCCC2)CC1
not listed: [18] | [19] | [20]
inactive: all other assays above

CCc1cnc(C(=O)O)c(C(=O)O)c1
not listed: [4] | [19] | [20]
inactive: all other assays above

CCCCCCOC(=O)c1ccccc1
active: [5] 30.9 µM
not listed: [4] | [9] | [20]
inactive: all other assays above

O=C(OCCOCCOCCOC(=O)c1ccccc1)c1ccccc1
not listed: [4]
inactive: all other assays above

CC(C)(C(=O)O)c1ccc(C(O)CCCN2CCC(C(O)(c3ccccc3)c3ccccc3)CC2)cc1 (stereo not given)
not listed: [4] | [7] | [19] | [20]
inactive: all other assays above

O=[N+]([O-])c1ccccc1CCO
not listed: [18] | [19] | [20]
inactive: all other assays above

O=[N+]([O-])c1ccc(Cl)cc1Cl
not listed: [6] | [7] | [19] | [20]
inactive: all other assays above

CC(CCl)OC(C)CCl (stereo not given)
not listed: [4] | [6] | [7] | [19] | [20]
inactive: all other assays above

CCCCCCCCCCCCN1CCOCC1
not listed: [7] | [18] | [19] | [20]
inactive: all other assays above

CC1(C)CC(=O)CC(C)(C)N1
not listed: [3] | [7] | [19] | [20]
inactive: all other assays above

Nc1ccc(F)cc1F
not listed: [4] | [8] | [18] | [19] | [20]
inactive: all other assays above

CCCCCCCCCCCC(=O)OCC
not listed: [4] | [19] | [20]
inactive: all other assays above

COC(=O)c1cc(Cl)ccc1[N+](=O)[O-]
not listed: [18] | [19] | [20]
inactive: all other assays above

CCC(C)C1N=C(C)C(C)S1 (stereo not given)
not listed: [6] | [7] | [19] | [20]
inactive: all other assays above

FC(F)(Cl)C(F)(Cl)Cl
not listed: [4] | [5] | [9] | [19] | [20]
inactive: all other assays above

CC[C@H](NC(C)C)[C@H](O)c1ccc(O)c2[nH]c(=O)ccc12
not listed: [6] | [19] | [20]
inactive: all other assays above

O=C1OC(=O)C2CC=CCC12 (stereo not given)
not listed: [5] | [19] | [20]
inactive: all other assays above
